Reference: publication PMC7862700, “An all-to-all approach to the identification of sequence-specific readers for epigenetic DNA modifications on cytosine”

Experiments:
Test in all cases: DAPPL (digital affinity profiling via proximity ligation, sequencing); 10 mM Tris-HCl pH 7.5, 50 mM NaCl, 1 mM DTT, 4% glycerol, room temperature, 30 min; GST-TFs on glutathione beads, 16-mer random dsDNA library, 0.1% formaldehyde crosslink after washing; high values mean tight binding
FLI1 = target: T1, FLI1 (Homo sapiens, UniProt Q01543 1-452); settings: protein: recombinant; tags: N-terminal GST; dsDNA, one strand shown
T1 sequence: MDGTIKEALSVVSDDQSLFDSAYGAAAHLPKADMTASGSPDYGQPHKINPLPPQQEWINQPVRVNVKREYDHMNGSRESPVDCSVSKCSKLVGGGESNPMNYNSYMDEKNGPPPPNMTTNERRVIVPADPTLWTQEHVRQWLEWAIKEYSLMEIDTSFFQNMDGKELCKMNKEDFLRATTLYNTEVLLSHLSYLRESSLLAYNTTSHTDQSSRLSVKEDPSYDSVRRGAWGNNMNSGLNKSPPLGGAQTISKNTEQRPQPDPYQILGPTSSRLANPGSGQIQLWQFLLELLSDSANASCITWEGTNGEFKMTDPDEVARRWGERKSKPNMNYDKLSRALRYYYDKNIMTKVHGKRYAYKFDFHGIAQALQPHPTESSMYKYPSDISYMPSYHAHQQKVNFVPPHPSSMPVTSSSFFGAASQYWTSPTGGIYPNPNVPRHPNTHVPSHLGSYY
Method in brief: (§1)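 Pools of DNA-barcoded human transcription factors, expressed in yeast as GST fusions on glutathione beads and combined with a tag-only sample, were incubated with 200 nmole of a 16-mer random double-stranded DNA library. Incubation took 30 min at room temperature in Tris/NaCl/DTT/glycerol buffer and was followed by washing, 0.1% formaldehyde crosslinking, proximity ligation (BsaI/T4 ligase, 1 h, 37 °C), PCR amplification and sequencing on an Illumina NextSeq500. Binding signal is the ratio of a hexamer's read frequency for a factor to its frequency for the tag-only sample.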

ELK1 = target: T2, ELK1 (Homo sapiens, UniProt P19419 1-428); settings: protein: recombinant; tags: N-terminal GST; dsDNA, one strand shown
T2 sequence: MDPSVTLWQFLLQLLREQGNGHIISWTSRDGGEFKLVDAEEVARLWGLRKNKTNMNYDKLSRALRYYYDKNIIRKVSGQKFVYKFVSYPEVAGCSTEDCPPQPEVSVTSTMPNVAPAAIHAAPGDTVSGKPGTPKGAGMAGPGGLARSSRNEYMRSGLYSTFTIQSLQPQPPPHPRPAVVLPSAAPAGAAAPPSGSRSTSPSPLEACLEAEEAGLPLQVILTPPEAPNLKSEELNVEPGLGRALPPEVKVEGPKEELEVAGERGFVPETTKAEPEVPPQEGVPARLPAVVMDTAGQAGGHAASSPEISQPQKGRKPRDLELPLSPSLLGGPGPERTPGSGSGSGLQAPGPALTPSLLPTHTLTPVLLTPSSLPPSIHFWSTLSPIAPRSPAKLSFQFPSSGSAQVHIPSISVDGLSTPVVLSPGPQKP
Method in brief: as §1

GABPA = target: T3, GABPA (Homo sapiens, UniProt Q06546 1-454); settings: protein: recombinant; tags: N-terminal GST; dsDNA, one strand shown
T3 sequence: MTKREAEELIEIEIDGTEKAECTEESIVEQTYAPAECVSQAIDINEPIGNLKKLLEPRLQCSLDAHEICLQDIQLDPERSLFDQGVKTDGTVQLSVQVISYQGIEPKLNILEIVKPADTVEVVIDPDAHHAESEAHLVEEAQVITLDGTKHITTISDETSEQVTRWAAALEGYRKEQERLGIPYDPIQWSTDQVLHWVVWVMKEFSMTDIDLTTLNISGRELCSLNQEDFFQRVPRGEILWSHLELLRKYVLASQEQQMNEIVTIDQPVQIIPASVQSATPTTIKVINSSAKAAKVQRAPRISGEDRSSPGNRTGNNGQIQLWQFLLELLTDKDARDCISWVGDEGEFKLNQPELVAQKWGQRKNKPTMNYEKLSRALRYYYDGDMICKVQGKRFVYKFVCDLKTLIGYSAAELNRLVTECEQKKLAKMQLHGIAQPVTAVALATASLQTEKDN
Method in brief: as §1

ERG = target: T4, ERG (Homo sapiens, UniProt P11308 1-479); settings: protein: recombinant; tags: N-terminal GST; dsDNA, one strand shown
T4 sequence: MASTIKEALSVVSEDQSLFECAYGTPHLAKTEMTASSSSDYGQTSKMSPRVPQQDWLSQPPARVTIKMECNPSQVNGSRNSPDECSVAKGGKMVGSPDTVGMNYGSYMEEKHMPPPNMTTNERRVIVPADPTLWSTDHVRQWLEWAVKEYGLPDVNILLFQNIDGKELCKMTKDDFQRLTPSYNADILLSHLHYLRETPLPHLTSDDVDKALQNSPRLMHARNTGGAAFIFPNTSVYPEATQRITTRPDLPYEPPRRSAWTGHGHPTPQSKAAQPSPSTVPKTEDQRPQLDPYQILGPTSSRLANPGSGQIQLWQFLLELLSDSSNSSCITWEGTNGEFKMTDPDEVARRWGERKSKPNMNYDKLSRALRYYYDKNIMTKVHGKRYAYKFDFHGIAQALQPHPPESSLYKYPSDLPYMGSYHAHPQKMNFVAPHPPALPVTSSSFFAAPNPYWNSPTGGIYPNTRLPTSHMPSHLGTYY
Method in brief: as §1

ELF1 = ELF1 (Homo sapiens, UniProt P32519 1-619); settings: protein: recombinant; tags: N-terminal GST; dsDNA, one strand shown
Method in brief: as §1

EHF = target: T5, EHF (Homo sapiens, UniProt Q9NZC4 1-300); settings: protein: recombinant; tags: N-terminal GST; dsDNA, one strand shown
T5 sequence: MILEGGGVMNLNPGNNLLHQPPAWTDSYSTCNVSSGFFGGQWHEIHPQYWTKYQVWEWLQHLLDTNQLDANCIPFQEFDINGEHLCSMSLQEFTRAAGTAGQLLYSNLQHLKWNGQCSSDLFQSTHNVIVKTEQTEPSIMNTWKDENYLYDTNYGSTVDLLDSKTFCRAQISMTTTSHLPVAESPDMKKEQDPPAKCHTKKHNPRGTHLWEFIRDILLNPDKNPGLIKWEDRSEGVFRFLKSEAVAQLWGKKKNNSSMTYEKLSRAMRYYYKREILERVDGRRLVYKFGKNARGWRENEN
Method in brief: as §1

SPI1 = SPI1 (Homo sapiens, UniProt P17947 1-270); settings: protein: recombinant; tags: N-terminal GST; dsDNA, one strand shown
Method in brief: as §1

SPIB = SPIB (Homo sapiens, UniProt Q01892 1-262); settings: protein: recombinant; tags: N-terminal GST; dsDNA, one strand shown
Method in brief: as §1

ELK3 = target: T6, ELK3 (Homo sapiens, UniProt P41970 1-407); settings: protein: recombinant; tags: N-terminal GST; dsDNA, one strand shown
T6 sequence: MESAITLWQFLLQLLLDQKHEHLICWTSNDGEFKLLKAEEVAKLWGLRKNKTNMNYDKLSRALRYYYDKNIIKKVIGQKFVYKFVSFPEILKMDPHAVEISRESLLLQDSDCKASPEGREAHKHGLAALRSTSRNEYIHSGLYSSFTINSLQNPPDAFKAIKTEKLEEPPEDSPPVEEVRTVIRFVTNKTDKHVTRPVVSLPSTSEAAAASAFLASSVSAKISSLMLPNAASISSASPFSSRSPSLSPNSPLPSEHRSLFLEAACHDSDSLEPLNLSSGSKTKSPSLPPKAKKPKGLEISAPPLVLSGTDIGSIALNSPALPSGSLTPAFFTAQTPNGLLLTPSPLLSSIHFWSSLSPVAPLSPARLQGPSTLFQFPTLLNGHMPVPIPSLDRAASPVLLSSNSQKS
Method in brief: as §1

FEV = target: T7, FEV (Homo sapiens, UniProt Q99581 1-238); settings: protein: recombinant; tags: N-terminal GST; dsDNA, one strand shown
T7 sequence: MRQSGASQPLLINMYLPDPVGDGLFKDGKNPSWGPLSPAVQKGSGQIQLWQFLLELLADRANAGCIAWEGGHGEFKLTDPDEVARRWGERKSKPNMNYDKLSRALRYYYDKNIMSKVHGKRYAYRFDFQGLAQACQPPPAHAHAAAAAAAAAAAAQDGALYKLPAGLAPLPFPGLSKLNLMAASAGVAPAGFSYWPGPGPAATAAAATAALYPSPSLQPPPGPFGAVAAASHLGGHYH
Method in brief: as §1

ETV5 = ETV5 (Homo sapiens, UniProt P41161 1-510); settings: protein: recombinant; tags: N-terminal GST; dsDNA, one strand shown
Method in brief: as §1

HSF1 = HSF1 (Homo sapiens, UniProt Q00613 1-529); settings: protein: recombinant; tags: N-terminal GST; chain copies: 3; dsDNA, one strand shown
Method in brief: as §1

SPIC = target: T8, SPIC (Homo sapiens, UniProt Q8N5J4 1-248); settings: protein: recombinant; tags: N-terminal GST; dsDNA, one strand shown
T8 sequence: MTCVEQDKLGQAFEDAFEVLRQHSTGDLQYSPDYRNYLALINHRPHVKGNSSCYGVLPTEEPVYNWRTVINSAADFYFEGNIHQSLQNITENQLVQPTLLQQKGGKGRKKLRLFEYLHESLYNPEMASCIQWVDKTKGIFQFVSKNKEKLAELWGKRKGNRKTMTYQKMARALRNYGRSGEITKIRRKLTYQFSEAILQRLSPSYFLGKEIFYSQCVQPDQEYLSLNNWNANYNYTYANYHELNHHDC
Method in brief: as §1

ELF4 = ELF4 (Homo sapiens, UniProt Q99607 1-663); settings: protein: recombinant; tags: N-terminal GST; dsDNA, one strand shown
Method in brief: as §1

ELK4 = target: T9, ELK4 (Homo sapiens, UniProt P28324-2 1-405); settings: protein: recombinant; tags: N-terminal GST; dsDNA, one strand shown
T9 sequence: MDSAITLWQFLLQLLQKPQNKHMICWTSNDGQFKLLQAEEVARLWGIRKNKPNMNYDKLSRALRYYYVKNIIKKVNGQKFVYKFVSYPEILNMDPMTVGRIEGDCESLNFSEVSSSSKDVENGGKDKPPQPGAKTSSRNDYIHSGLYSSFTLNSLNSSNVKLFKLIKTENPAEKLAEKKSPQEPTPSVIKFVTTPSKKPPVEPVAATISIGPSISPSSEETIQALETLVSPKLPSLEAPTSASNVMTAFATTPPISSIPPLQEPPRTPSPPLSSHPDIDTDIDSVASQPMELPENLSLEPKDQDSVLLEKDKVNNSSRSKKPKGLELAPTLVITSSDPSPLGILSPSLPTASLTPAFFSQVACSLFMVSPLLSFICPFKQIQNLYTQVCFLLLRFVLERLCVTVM
Method in brief: as §1

ETV2 = target: T10, ETV2 (Homo sapiens, UniProt O00321 1-342); settings: protein: recombinant; tags: N-terminal GST; dsDNA, one strand shown
T10 sequence: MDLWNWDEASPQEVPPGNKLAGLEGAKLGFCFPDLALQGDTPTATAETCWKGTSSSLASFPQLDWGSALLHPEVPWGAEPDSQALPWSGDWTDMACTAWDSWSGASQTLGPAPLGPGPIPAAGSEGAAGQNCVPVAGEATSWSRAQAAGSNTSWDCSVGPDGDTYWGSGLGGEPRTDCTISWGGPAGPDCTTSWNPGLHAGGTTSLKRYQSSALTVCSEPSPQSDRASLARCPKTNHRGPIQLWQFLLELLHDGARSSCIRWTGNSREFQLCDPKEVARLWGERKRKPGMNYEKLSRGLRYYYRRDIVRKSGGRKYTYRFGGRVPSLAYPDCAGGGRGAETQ
Method in brief: as §1

ELF3 = target: T11, ELF3 (Homo sapiens, UniProt P78545 1-371); settings: protein: recombinant; tags: N-terminal GST; dsDNA, one strand shown
T11 sequence: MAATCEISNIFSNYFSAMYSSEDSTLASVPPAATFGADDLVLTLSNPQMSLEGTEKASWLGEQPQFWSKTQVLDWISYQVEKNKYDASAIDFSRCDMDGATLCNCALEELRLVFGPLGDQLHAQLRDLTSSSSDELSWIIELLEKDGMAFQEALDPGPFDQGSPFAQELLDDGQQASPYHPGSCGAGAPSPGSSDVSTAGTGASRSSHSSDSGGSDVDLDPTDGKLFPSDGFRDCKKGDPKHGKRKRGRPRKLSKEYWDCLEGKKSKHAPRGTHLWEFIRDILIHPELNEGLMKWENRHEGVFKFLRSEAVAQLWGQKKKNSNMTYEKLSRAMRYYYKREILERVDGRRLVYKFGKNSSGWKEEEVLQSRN
Method in brief: as §1

CRX = CRX (Homo sapiens, UniProt O43186 1-299); settings: protein: recombinant; tags: N-terminal GST; dsDNA, one strand shown
Method in brief: as §1

ETV1 = ETV1 (Homo sapiens, UniProt P50549 1-477); settings: protein: recombinant; tags: N-terminal GST; dsDNA, one strand shown
Method in brief: as §1

HSF1, sequence (Q00613 whole entry): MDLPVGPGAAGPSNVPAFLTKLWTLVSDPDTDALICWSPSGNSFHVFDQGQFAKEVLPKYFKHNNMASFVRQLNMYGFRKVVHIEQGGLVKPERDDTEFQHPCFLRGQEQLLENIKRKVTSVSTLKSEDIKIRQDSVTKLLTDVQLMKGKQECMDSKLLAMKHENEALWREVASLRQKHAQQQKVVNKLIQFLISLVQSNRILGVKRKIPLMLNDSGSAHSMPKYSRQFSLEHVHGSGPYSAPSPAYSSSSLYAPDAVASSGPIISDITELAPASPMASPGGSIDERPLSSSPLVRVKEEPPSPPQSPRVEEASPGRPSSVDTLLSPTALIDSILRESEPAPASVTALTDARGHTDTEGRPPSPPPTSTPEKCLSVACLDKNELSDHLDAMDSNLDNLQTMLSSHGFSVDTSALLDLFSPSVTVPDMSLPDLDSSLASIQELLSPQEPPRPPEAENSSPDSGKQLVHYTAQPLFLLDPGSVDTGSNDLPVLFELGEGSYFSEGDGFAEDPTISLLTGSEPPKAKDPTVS
CRX, sequence (O43186 whole entry): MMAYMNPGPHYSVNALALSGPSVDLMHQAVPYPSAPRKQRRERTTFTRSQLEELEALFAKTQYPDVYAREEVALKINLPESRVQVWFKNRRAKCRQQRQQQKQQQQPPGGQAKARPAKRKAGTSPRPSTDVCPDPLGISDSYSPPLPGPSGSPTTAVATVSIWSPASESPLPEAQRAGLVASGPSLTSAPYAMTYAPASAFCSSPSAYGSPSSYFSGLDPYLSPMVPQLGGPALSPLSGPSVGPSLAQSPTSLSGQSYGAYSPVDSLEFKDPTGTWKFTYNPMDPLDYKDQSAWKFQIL
ETV1, sequence (P50549 whole entry): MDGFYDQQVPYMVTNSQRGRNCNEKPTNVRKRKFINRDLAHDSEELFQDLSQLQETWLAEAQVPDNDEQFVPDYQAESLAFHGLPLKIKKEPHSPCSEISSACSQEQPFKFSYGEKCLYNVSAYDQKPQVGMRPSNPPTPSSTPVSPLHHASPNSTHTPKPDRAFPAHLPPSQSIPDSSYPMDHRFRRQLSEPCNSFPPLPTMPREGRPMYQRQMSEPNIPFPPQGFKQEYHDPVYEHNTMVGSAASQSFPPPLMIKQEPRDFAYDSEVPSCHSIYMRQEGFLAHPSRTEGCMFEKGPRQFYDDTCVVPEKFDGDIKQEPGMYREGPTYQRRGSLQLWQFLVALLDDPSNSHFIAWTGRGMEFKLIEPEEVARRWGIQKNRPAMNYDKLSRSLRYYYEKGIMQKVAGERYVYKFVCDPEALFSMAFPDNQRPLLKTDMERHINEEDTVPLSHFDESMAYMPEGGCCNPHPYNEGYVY
ELF1, sequence (P32519 whole entry): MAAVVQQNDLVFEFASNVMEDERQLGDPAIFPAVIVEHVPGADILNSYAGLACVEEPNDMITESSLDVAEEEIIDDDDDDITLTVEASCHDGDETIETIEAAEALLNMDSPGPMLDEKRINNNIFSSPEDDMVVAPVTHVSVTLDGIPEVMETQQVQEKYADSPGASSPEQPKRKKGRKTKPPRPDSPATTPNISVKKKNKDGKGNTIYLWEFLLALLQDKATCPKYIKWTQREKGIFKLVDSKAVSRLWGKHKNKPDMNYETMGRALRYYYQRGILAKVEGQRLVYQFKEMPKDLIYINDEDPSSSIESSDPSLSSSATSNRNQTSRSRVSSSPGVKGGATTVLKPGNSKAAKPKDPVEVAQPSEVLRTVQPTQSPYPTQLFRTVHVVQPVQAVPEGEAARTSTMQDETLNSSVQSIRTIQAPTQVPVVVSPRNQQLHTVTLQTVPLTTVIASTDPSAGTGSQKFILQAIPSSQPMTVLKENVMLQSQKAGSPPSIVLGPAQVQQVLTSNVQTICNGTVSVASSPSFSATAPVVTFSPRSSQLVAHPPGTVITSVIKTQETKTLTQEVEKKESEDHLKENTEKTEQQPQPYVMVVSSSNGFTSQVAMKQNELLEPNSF
ETV5, sequence (P41161 whole entry): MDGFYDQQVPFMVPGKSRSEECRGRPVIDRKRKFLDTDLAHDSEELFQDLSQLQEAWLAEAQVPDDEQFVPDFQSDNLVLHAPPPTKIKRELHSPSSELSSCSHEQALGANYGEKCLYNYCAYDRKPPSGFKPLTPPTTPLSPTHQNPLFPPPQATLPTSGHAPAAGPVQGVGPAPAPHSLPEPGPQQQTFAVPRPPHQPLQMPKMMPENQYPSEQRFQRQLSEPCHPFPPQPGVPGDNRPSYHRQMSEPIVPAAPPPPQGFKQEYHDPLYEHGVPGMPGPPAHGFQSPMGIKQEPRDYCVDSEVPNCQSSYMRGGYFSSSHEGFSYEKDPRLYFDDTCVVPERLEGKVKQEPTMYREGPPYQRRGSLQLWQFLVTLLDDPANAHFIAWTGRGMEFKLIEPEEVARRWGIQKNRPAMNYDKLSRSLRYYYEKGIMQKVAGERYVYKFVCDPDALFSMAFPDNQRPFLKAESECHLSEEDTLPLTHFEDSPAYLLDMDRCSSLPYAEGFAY
ELF4, sequence (Q99607 whole entry): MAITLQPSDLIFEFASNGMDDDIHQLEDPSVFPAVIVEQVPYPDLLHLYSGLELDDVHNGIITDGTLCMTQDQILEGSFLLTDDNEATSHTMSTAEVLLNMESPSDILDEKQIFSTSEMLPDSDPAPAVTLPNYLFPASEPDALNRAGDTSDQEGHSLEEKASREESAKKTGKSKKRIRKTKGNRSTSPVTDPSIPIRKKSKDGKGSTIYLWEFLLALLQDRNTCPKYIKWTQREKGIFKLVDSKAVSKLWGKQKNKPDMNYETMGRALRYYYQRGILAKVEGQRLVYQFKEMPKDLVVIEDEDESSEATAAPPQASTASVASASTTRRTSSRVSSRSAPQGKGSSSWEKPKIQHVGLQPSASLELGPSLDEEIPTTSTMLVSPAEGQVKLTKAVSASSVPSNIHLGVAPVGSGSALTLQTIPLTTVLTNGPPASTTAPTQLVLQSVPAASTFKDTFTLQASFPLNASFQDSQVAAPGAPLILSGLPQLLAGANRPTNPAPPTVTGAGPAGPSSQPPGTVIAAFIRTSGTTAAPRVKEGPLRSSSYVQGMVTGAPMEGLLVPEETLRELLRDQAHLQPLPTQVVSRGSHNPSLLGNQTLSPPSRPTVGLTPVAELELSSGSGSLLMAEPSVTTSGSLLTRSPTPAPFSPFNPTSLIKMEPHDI
SPIB, sequence (Q01892 whole entry): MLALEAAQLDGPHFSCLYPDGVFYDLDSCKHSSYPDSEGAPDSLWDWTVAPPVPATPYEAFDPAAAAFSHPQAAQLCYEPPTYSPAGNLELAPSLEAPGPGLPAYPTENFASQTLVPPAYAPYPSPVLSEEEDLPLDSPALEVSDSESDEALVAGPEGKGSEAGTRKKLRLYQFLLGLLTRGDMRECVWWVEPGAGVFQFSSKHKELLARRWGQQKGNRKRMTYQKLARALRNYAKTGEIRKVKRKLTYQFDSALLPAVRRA

Sequence: AGTGCT
- binding signal (FLI1): 1.47 fold enrichment (6-mer frequency, TF over GST control)
- binding signal (ELK1): 1.36 fold enrichment (6-mer frequency, TF over GST control)
- binding signal (GABPA): 1.29 fold enrichment (6-mer frequency, TF over GST control)
- binding signal (ERG): 1.37 fold enrichment (6-mer frequency, TF over GST control)
- binding signal (ELF1): 1.4 fold enrichment (6-mer frequency, TF over GST control)
- binding signal (EHF): 1.4 fold enrichment (6-mer frequency, TF over GST control)
- binding signal (SPI1): 1.91 fold enrichment (6-mer frequency, TF over GST control)
- binding signal (SPIB): 1.53 fold enrichment (6-mer frequency, TF over GST control)
- binding signal (ELK3): 1.59 fold enrichment (6-mer frequency, TF over GST control)
- binding signal (FEV): 1.4 fold enrichment (6-mer frequency, TF over GST control)
- binding signal (ETV5): 1.4 fold enrichment (6-mer frequency, TF over GST control)
- binding signal (HSF1): 1.15 fold enrichment (6-mer frequency, TF over GST control)
- binding signal (SPIC): 1.67 fold enrichment (6-mer frequency, TF over GST control)
- binding signal (ELF4): 1.33 fold enrichment (6-mer frequency, TF over GST control)
- binding signal (ELK4): 1.37 fold enrichment (6-mer frequency, TF over GST control)
- binding signal (ETV2): 1.42 fold enrichment (6-mer frequency, TF over GST control)
- binding signal (ELF3): 1.02 fold enrichment (6-mer frequency, TF over GST control)
- binding signal (CRX): 1.16 fold enrichment (6-mer frequency, TF over GST control)
- binding signal (ETV1): 1.32 fold enrichment (6-mer frequency, TF over GST control)
